Molecules are shown by their SMILES. Among all 13,000 compounds or so, about 3,200 (25%) showed an effect of 50% or more. The list shows a part of the results.

This experiment relates to P. falciparum stage V gametocytes. More on the design: BacTiter-Glo ATP luminescence viability of purified stage V gametocytes in 384-well plates, per cent inhibition versus DMSO. The conditions noted are these: 48 h, 5 µM; inhibitor.
As a reminder, the % Inhibition is the change of the read-out against control, counted positive when it falls. Regarding `COc1ccc(-c2ccc(NC(=O)c3ccc(Cl)cc3)cc2)cc1CN(C)CCO` [TCMDC-132513], the “% Inhibition” value was found to be 86.93%. In the case of `CC(C)[C@H](NCC(=O)c1ccccc1)C(=O)O` [TCMDC-131333], the “% Inhibition” value turned out to be 52.78%.

Consider `CC(C)(C)c1ccc(OCC(=O)NC2CCN(c3ccnc4cc(Cl)ccc34)C2)cc1` (stereo not drawn) [TCMDC-133670], for which the “% Inhibition” value amounted to 64.95%. Take `O=C(N[C@H]1CCN(Cc2ccc(OCCCN3CCCCC3)cc2)C1)c1ccc(Cl)c(Cl)c1` [TCMDC-141772]: the “% Inhibition” value turned out to be 60%. The value for `Cc1cccc(NC(=S)NC2CCN(CCCCCNC(=O)/C=C/c3ccc(Cl)c(Cl)c3)CC2)c1` [TCMDC-139390] was -46.46%; that for `COc1cc2nc(-c3ccccc3)nc(N3CCN(CC(=O)N4CCCC4)CC3)c2cc1OC` [TCMDC-125097] was -15.61%. In the case of `CCC(CC)n1cc2c(ccc3nc(N)nc(N)c32)n1` [TCMDC-138019], the “% Inhibition” value is given as -28.37%.

Consider `Cc1cccc2nc(-c3ccc(-c4ccc(C(=O)NCCN5CCCC5)cc4)cc3)[nH]c12` [TCMDC-132320], for which the “% Inhibition” value is recorded as 6.886%. On to `O=C(Nc1ccccc1)N(Cc1ccc(-c2ccc(CNCc3ccc4c(c3)OCO4)cc2)cc1)C1CCN(Cc2ccccc2)CC1` [TCMDC-140604], for which the “% Inhibition” value is 20.36%. Take `COCCn1c(-c2cccc(Cl)c2)nn(-c2ccc([N+](=O)[O-])cc2C#N)c1=S` [TCMDC-134719]: the “% Inhibition” value was 95.24%. The value for `COC(=O)c1ccc(-c2ccc(-c3cccnc3)cc2C)cc1` [TCMDC-139074] was 95.09%; that for `COc1ccc2nc(-c3cc(-c4ccc(NC(C)=O)cc4)cnc3N)[nH]c2c1` [TCMDC-135365] was -4.081%. The value for `c1ccc(Oc2ccc(Nc3ccnc4cc(-c5ccc(CN6CCCCC6)o5)ccc34)cc2)nc1` [TCMDC-138422] was -0.3034%; that for `COc1ccc2nccc([C@@H](O)CN3CCC(NC(=O)COc4nc(SCc5ccc(F)cc5)nc5c4CCC5)CC3)c2c1` [TCMDC-141132] was -0.4192%; that for `O=C(NCCN1CCCCC1)c1ccc(CNC(=O)c2ccc(O)c(-c3cccc(C(F)(F)F)c3)c2)cc1` [TCMDC-140817] was 7.187%. With `CCN1CCN(c2cc(C)c3cc(NC(=O)c4ccc(OC)c(OC)c4)ccc3n2)CC1` [TCMDC-123598], the “% Inhibition” value was 74.46%. As for `CCN(CC)CCN(Cc1ccc(-c2ccc(C(F)(F)F)cc2)cc1)C(=O)Cn1c(CCc2c(F)ccc(F)c2F)nc(=O)c2ccccc21` [TCMDC-140953], the “% Inhibition” value is 67.68%. Take `COCCNCc1ccc(-c2cccc(CNc3ccc(OC)cc3)c2)cc1` [TCMDC-140484]: the “% Inhibition” value stood at -1.116%. `O=C(Nc1cccc(CN2CCCN(Cc3ccc(O)cc3)CC2)c1)c1ccc(Br)cc1` [TCMDC-141883]: the “% Inhibition” value worked out at 15.8%. With `Cc1ccc(NC(=O)c2cccc(CN3CCCN(CC4CCCCC4)CC3)c2)cc1F` [TCMDC-135958], the “% Inhibition” value is -34.77%.

Regarding `c1cc(Nc2nccc(-c3cnn4ncccc34)n2)cc(-c2cnco2)c1` [TCMDC-138684], the “% Inhibition” value stood at -9.488%. The value for `O=C(Nc1ccc(C(F)(F)F)cc1)c1ccc(S(=O)(=O)NC2CCN(Cc3ccccc3)C2)cc1` (stereo not drawn) [TCMDC-133675] was 7.046%; that for `O=C(C=Cc1cccs1)Nc1ccc(-c2nc3ccccc3[nH]2)cc1` [TCMDC-123926] was -97.24%.

For the compound `N=C(N)c1ccc(-c2cc(-c3cccc(C(=N)N)c3)on2)cc1` [TCMDC-137264], the “% Inhibition” value is recorded as 7.482%.

Consider `O=C(Nc1ccc2c(c1)CCN(C1CCC1)CC2)c1ccc(-c2cn3ccccc3n2)cc1` [TCMDC-135460], for which the “% Inhibition” value is 75.27%. For the compound `C=CCn1cc(C2CCN(CCCCNC(=O)c3sc(-c4ccc(C(F)(F)F)cc4)nc3CO)CC2)c2cc(OC)ccc21` [TCMDC-138828], the “% Inhibition” value is given as 92.56%. The value for `O=C(O)CCSSc1cccc[n+]1[O-]` [TCMDC-141973] was 168.8%; that for `COc1cc2c(cc1S(=O)(=O)c1ccc(NC(=O)c3cc4ccccc4s3)cc1)CCN(C)CC2` [TCMDC-133789] was 17.23%. The value for `COc1cc(NC(=O)CCCN2CCN(c3cccc(Cl)c3Cl)CC2)ccc1N1CCN(C(C)C)CC1` [TCMDC-136697] was 87.5%. The value for `NCc1cccc(-c2cccc(CNC3CCN(Cc4ccccc4)CC3)c2)c1` [TCMDC-140477] was 86.14%; that for `COC(=O)c1c(C#N)c(OC)cc(O)c1CSC[C@H](Nc1nc(-c2ccc([N+](=O)[O-])cc2)cs1)C(=O)NCCN1CCCCC1` [TCMDC-138651] was -15.18%; that for `Cc1cccc(C)c1CNc1ccnc2cc(C#N)ccc12` [TCMDC-132170] was 2.762%. Turning to `CCCNC[C@@H](O)[C@H](Cc1ccccc1)NC(=O)c1cc(NCC)cc(N2CCCCS2(=O)=O)c1` [TCMDC-135269], the “% Inhibition” value is reported as 19.71%. In the case of `Cc1cccc2[nH]c(-c3cccc(-c4ccc(NC(=O)CS(C)(=O)=O)cc4)c3)nc12` [TCMDC-136851], the “% Inhibition” value was -1.399%. The value for `CC1(C)N=C(N)N=C(N)N1OCCCOc1cccc(C(=O)O)c1` [TCMDC-124025] was 22.26%. `Cc1cc(N[C@@H](CC(C)C)C(=O)Nc2ccccc2)nc(NCCc2ccccc2)n1` [TCMDC-134780]: the “% Inhibition” value is on record as 99.12%. The value for `COc1ccc2nccc([C@@H](O)CN3CCC(NC(=O)Cn4nc(-c5ccc(C(F)(F)F)cc5)ccc4=O)CC3)c2c1` [TCMDC-141042] was -2.454%. The value for `Cc1cc(F)ccc1N(c1nc(-c2cc(Cl)ccc2Cl)cs1)C1CCNC1` (stereo not drawn) [TCMDC-136653] was 19.89%. Consider `O=C(NC1CC1)c1ccc2cc(C(=O)N3Cc4ccccc4C(c4ccccc4)C3)ccc2c1` (stereo not drawn) [TCMDC-131863], for which the “% Inhibition” value was found to be 5.684%. The value for `CN(C)C(=O)c1ccc(CN(Cc2ccc(OC(C)(C)C)cc2)Cc2ccc3c(c2)OCCO3)cc1` [TCMDC-136615] was 62.57%; that for `CCN(CC)CCNc1ccnc2[nH]c3ccc(Cl)cc3c12` [TCMDC-131832] was 4.266%.

As to `CN(N=Cc1ccccc1)C(N)=NCCCC#Cc1cccc(CN2CCCC2)c1` [TCMDC-136886], the “% Inhibition” value is given as 99.7%. `N#Cc1ccc2c(c1)CCN(CCC1CCC(NC(=O)c3cccc(-c4ccc(F)cc4)c3)CC1)CC2` (stereo not drawn) [TCMDC-139679]: the “% Inhibition” value is listed as -51.12%. `CCCN(CCC)CCCNc1ccc(C(=O)Nc2ccc(OCC)cc2)cc1[N+](=O)[O-]` [TCMDC-125691]: the “% Inhibition” value is on record as 12.73%.

With `COc1cccc(CNC(=O)c2cnc(N3CCN(c4ccncc4)CC3)c(Cl)c2)c1` [TCMDC-134628], the “% Inhibition” value is 35.94%. For `COc1ccc2nccc([C@@H](O)CN3CCC(NCCOc4ccncc4)CC3)c2c1` [TCMDC-140574], the “% Inhibition” value was 11.37%.

Turning to `CNC(=O)c1cnc(Nc2ccc(N3CCN(C)CC3)cc2)nc1Nc1ccccc1OC` [TCMDC-141382], the “% Inhibition” value is given as -26.7%. As to `Cc1cnc2cc3c(cc2c1N1CCN(C)CC1)NCC3` [TCMDC-140363], the “% Inhibition” value is listed as -97.35%. The value for `CCc1c(C)nc(-n2nc(C)cc2NC(=O)CCc2ccccc2)[nH]c1=O` [TCMDC-124934] was -11.5%. With `N#Cc1cccc(C(=O)NC2CCN(c3ccnc(Nc4ccc(F)cc4)n3)C2)c1` (stereo not drawn) [TCMDC-133593], the “% Inhibition” value is listed as 17.79%. `Cc1cccc2c(CON3C(N)=NC(N)=NC3(C)C)cccc12` [TCMDC-131325]: the “% Inhibition” value is 30.52%.

For `COc1ccc(-c2cc(C(=O)N[C@@H](Cc3ccccc3)C(=O)NCCN3CCCCC3)ccc2O)cc1` [TCMDC-140804], the “% Inhibition” value turned out to be 32.57%. Consider `CC(C)(C)OC(=O)NCC(=O)N(Cc1ccccc1)Cc1ccccc1` [TCMDC-131954], for which the “% Inhibition” value is reported as 1.715%.

On to `CC(=O)Nc1ccc(CN2CCC(NC(=O)c3ccc(-c4cccc(Cl)c4)s3)CC2)cc1` [TCMDC-134334], for which the “% Inhibition” value came out at 14.56%. The value for `N#Cc1ccc(Sc2nnc(-c3ccccc3Cl)n2CC2CCCCC2)cc1[N+](=O)[O-]` [TCMDC-135616] was 15.71%. The value for `Cc1noc(C)c1-c1cccc(CNCc2ccc(-c3ccc(-c4nc5ccccc5[nH]4)s3)cc2)c1.O=C(O)C(F)(F)F` [TCMDC-133049] was 5.306%. The value for `COc1cccc(Nc2nc(C)cc(NC3CCN(Cc4ccccc4)CC3)n2)c1` [TCMDC-134022] was -46.19%; that for `Cn1cnc(CCNC(=O)c2ccc(-c3cccc(-c4nc5cc(C(F)(F)F)ccc5[nH]4)c3)cc2)c1` [TCMDC-132493] was 1.105%. On to `c1cncc(CCNCc2ccc(-c3ccc(CNC4Cc5ccccc5C4)cc3)cc2)c1` [TCMDC-141458], for which the “% Inhibition” value was 22.23%. The value for `CC(C)(C)C(=O)Oc1ccc(CC2NCCc3cc(OC(=O)C(C)(C)C)c(OC(=O)C(C)(C)C)cc32)cc1OC(=O)C(C)(C)C` (stereo not drawn) [TCMDC-131452] was -22.51%; that for `Cc1cccc2nc(-c3ccc(-c4cccc(CN5CC(C)OC(C)C5)c4)s3)[nH]c12.O=C(O)C(F)(F)F` (stereo not drawn) [TCMDC-133832] was -9.101%; that for `Cn1nc(-c2ccc(CN[C@@H]3CCc4ccc(O)cc43)cc2)c2cnc(NC3CCCC3)nc21` [TCMDC-135029] was -22.32%.

Turning to `COc1cccc(-c2cccc(-c3ccc(NC(=O)c4ccc([N+](=O)[O-])o4)cc3)n2)c1` [TCMDC-124806], the “% Inhibition” value stood at 99.55%. The value for `CN(C)S(=O)(=O)c1ccc(Nc2nc(NCCC3C=NC=N3)nc3cc[nH]c(=O)c23)cc1` (stereo not drawn) [TCMDC-135045] was -6.172%; that for `Cc1cc(NCC2CCN(CC3CCCCC3)C2)nc(Nc2ccc(Br)cc2)n1` (stereo not drawn) [TCMDC-137024] was -11.33%; that for `CC(C)(C)c1ccc(CN2CCC(NC(=O)c3cc(-c4cccc(C(F)(F)F)c4)cs3)C2)cc1` (stereo not drawn) [TCMDC-134475] was 53.3%. The value for `Nc1nc(N)c2cc(C#Cc3ccc(-c4ccccc4)cc3)ccc2n1` [TCMDC-139006] was -7.862%. Regarding `Cc1[nH]cc(Br)c(=O)c1-c1ccc(Oc2ccc(OC(F)(F)F)cc2)cc1` [TCMDC-136197], the “% Inhibition” value is -4.559%. For `Cc1cc2c(cc1C(F)(F)F)N(C(=O)Nc1ccc(OCCN(C)C)c(C(F)(F)F)c1)CC2` [TCMDC-139850], the “% Inhibition” value is on record as 18.6%.

(Values after publication PMC4552634, “A New Set of Chemical Starting Points with Plasmodium falciparum Transmission-Blocking Potential for Antimalarial Drug Discovery” (PLoS ONE, 2015).)
